Results: PubChem BioAssay (NCI)
The panel holds about 83,000 compounds, 20% with a hit somewhere; the sample as a whole holds those more often.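 Cell lines were cultured in 96-well plates, exposed to a single compound concentration, and assessed for percent growth 48 hours later.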 The source made the active and inactive calls. How the source made its calls: active means growth percent below 10; inactive means the rest.

How the values were obtained:
Test in all cases: NCI-60 one-dose screen, 48 h (100 = growth as untreated, 0 = no growth, -100 = all killed)
Conditions in all cases: 10 µM unless noted
DU-145 prostate = system: DU-145 prostate
K-562 leukemia = system: K-562 leukemia
MALME-3M melanoma = system: MALME-3M melanoma
MDA-MB-231 breast = system: MDA-MB-231 breast
RXF 393 renal = system: RXF 393 renal
SF-268 CNS = system: SF-268 CNS
SF-295 CNS = system: SF-295 CNS
SF-539 CNS = system: SF-539 CNS
UACC-257 melanoma = system: UACC-257 melanoma
M14 melanoma = system: M14 melanoma
HCT-15 colon = system: HCT-15 colon
HT29 colon = system: HT29 colon
SNB-75 CNS = system: SNB-75 CNS
SNB-19 CNS = system: SNB-19 CNS
U251 CNS = system: U251 CNS
PC-3 prostate = system: PC-3 prostate
SK-MEL-5 melanoma = system: SK-MEL-5 melanoma
UACC-62 melanoma = system: UACC-62 melanoma
LOX IMVI melanoma = system: LOX IMVI melanoma
SK-MEL-28 melanoma = system: SK-MEL-28 melanoma

Measured: growth

Cc1nc2ccccc2c(/C=C/c2ccc(Cl)cc2)c1C(=O)/C=C/c1ccccc1
active: DU-145 prostate 9.75% | K-562 leukemia 6.19% | MALME-3M melanoma -20.4% | MDA-MB-231 breast 9.11% | RXF 393 renal -41.8% | SF-539 CNS -48.8% | UACC-257 melanoma -3.79% | M14 melanoma -0.144% | HCT-15 colon -30.3% | HT29 colon -15.7% | SNB-19 CNS -16.2% | U251 CNS -74.3% | UACC-62 melanoma 0.158% | LOX IMVI melanoma -85.3% | SK-MEL-28 melanoma 8.62%
inactive: SF-268 CNS 51.3% | SF-295 CNS 10.7% | SNB-75 CNS 39.7% | PC-3 prostate 23.3% | SK-MEL-5 melanoma 13.7%

CN1CCN(CC(=O)N(C)c2ccc(N=C(c3ccccc3)c3c(O)[nH]c4ccc([N+](=O)[O-])cc34)cc2)CC1
active: K-562 leukemia 5.2%
inactive: DU-145 prostate 51.3% | MALME-3M melanoma 84% | MDA-MB-231 breast 63.5% | RXF 393 renal 28.2% | SF-268 CNS 74.3% | SF-295 CNS 53.9% | SF-539 CNS 36.1% | UACC-257 melanoma 103% | M14 melanoma 36.3% | HCT-15 colon 56.8% | HT29 colon 22.7% | SNB-75 CNS 74.3% | SNB-19 CNS 89.2% | U251 CNS 73.1% | PC-3 prostate 47.6% | SK-MEL-5 melanoma 53% | UACC-62 melanoma 102% | LOX IMVI melanoma 36.3% | SK-MEL-28 melanoma 75.4%

COC(=O)c1cc(-c2cc(OC)c(OC)c(OC)c2)[nH]c1N/N=C/c1c(Cl)cccc1Cl
active: K-562 leukemia 6.67% | MALME-3M melanoma -8.03% | SF-295 CNS -41.9% | SF-539 CNS -43.1% | SNB-75 CNS 3.41%
inactive: DU-145 prostate 45.6% | MDA-MB-231 breast 23.6% | RXF 393 renal 21.6% | SF-268 CNS 31.7% | UACC-257 melanoma 45.6% | M14 melanoma 58.7% | HCT-15 colon 60% | HT29 colon 32.4% | SNB-19 CNS 28.5% | U251 CNS 14.1% | PC-3 prostate 12% | SK-MEL-5 melanoma 58.7% | UACC-62 melanoma 34.8% | LOX IMVI melanoma 19.2% | SK-MEL-28 melanoma 30.1%

O=C1c2ccccc2C(=O)c2cc(Cn3c[n+](Cc4ccc5ccccc5c4)c4ccccc43)ccc21
active: UACC-62 melanoma 4.86%
inactive: DU-145 prostate 83.1% | K-562 leukemia 17.6% | MALME-3M melanoma 48% | MDA-MB-231 breast 26.2% | RXF 393 renal 62.6% | SF-268 CNS 49.3% | SF-295 CNS 82.2% | SF-539 CNS 70.6% | UACC-257 melanoma 42.9% | M14 melanoma 38.7% | HCT-15 colon 89.8% | HT29 colon 51.5% | SNB-75 CNS 42.3% | SNB-19 CNS 45% | U251 CNS 57.1% | PC-3 prostate 27.7% | SK-MEL-5 melanoma 34.1% | LOX IMVI melanoma 52% | SK-MEL-28 melanoma 45.4%

COC(=O)[C@H](C)NC(=O)c1ccc(NC(=O)c2[nH]c(C)c(Cl)c2Cl)c(OCCN)c1
inactive: DU-145 prostate 104% | K-562 leukemia 66.7% | MALME-3M melanoma 113% | MDA-MB-231 breast 103% | RXF 393 renal 115% | SF-268 CNS 96.3% | SF-295 CNS 102% | SF-539 CNS 101% | UACC-257 melanoma 104% | M14 melanoma 119% | HCT-15 colon 99.9% | HT29 colon 109% | SNB-75 CNS 98.6% | SNB-19 CNS 101% | U251 CNS 110% | PC-3 prostate 98.5% | SK-MEL-5 melanoma 99.2% | UACC-62 melanoma 103% | LOX IMVI melanoma 96.2% | SK-MEL-28 melanoma 110%

[2H]C([2H])([2H])Oc1ccc(/C=C/C(=O)/C=C(O)/C=C/c2ccc(OC([2H])([2H])[2H])c(OC([2H])([2H])[2H])c2)cc1OC([2H])([2H])[2H]
inactive: DU-145 prostate 59% | K-562 leukemia 17.6% | MALME-3M melanoma 79.2% | MDA-MB-231 breast 72% | RXF 393 renal 59.4% | SF-268 CNS 67.2% | SF-295 CNS 39.5% | SF-539 CNS 65.8% | UACC-257 melanoma 84% | M14 melanoma 52.5% | HCT-15 colon 14.3% | HT29 colon 10.7% | SNB-75 CNS 45.7% | SNB-19 CNS 39.2% | U251 CNS 19.5% | PC-3 prostate 32.6% | SK-MEL-5 melanoma 11.6% | UACC-62 melanoma 52% | LOX IMVI melanoma 14.5% | SK-MEL-28 melanoma 87.4%

CC1(C)CC(=O)C2=C(C1)OC(C(=O)c1ccccc1)C2c1cccc(Oc2ccccc2)c1 (stereo not given)
inactive: DU-145 prostate 68.1% | K-562 leukemia 31.7% | MALME-3M melanoma 59.5% | MDA-MB-231 breast 50.4% | RXF 393 renal 42.8% | SF-268 CNS 44.6% | SF-295 CNS 32.6% | SF-539 CNS 63.9% | UACC-257 melanoma 45.5% | M14 melanoma 36.8% | HCT-15 colon 45.6% | HT29 colon 43.1% | SNB-75 CNS 40.7% | SNB-19 CNS 60.8% | U251 CNS 40.8% | PC-3 prostate 24% | SK-MEL-5 melanoma 36.3% | UACC-62 melanoma 35.9% | LOX IMVI melanoma 37% | SK-MEL-28 melanoma 74.4%
